Laboratory results reported in the supplement of paper PMC11732987, “Enantioselective OTUD7B fragment discovery through chemoproteomics screening and high-throughput optimisation” (Communications Chemistry, 2025).

Columns and labels:
Experiment in all cases: log2 ratio of Biotin-Ahx-Ub-VS probe labelling (fragment/DMSO); higher = less target engagement (more negative = stronger competition), active = hit call of the paper (q ≤ 0.05, log2 ratio ≤ -1)
Conditions in all cases: compound concentration: 200 uM; treatment time: 3 h
[1] = target: USP34 (UniProt Q70CQ2)
Chain of USP34 (Q70CQ2 whole entry, the tested form may be a part): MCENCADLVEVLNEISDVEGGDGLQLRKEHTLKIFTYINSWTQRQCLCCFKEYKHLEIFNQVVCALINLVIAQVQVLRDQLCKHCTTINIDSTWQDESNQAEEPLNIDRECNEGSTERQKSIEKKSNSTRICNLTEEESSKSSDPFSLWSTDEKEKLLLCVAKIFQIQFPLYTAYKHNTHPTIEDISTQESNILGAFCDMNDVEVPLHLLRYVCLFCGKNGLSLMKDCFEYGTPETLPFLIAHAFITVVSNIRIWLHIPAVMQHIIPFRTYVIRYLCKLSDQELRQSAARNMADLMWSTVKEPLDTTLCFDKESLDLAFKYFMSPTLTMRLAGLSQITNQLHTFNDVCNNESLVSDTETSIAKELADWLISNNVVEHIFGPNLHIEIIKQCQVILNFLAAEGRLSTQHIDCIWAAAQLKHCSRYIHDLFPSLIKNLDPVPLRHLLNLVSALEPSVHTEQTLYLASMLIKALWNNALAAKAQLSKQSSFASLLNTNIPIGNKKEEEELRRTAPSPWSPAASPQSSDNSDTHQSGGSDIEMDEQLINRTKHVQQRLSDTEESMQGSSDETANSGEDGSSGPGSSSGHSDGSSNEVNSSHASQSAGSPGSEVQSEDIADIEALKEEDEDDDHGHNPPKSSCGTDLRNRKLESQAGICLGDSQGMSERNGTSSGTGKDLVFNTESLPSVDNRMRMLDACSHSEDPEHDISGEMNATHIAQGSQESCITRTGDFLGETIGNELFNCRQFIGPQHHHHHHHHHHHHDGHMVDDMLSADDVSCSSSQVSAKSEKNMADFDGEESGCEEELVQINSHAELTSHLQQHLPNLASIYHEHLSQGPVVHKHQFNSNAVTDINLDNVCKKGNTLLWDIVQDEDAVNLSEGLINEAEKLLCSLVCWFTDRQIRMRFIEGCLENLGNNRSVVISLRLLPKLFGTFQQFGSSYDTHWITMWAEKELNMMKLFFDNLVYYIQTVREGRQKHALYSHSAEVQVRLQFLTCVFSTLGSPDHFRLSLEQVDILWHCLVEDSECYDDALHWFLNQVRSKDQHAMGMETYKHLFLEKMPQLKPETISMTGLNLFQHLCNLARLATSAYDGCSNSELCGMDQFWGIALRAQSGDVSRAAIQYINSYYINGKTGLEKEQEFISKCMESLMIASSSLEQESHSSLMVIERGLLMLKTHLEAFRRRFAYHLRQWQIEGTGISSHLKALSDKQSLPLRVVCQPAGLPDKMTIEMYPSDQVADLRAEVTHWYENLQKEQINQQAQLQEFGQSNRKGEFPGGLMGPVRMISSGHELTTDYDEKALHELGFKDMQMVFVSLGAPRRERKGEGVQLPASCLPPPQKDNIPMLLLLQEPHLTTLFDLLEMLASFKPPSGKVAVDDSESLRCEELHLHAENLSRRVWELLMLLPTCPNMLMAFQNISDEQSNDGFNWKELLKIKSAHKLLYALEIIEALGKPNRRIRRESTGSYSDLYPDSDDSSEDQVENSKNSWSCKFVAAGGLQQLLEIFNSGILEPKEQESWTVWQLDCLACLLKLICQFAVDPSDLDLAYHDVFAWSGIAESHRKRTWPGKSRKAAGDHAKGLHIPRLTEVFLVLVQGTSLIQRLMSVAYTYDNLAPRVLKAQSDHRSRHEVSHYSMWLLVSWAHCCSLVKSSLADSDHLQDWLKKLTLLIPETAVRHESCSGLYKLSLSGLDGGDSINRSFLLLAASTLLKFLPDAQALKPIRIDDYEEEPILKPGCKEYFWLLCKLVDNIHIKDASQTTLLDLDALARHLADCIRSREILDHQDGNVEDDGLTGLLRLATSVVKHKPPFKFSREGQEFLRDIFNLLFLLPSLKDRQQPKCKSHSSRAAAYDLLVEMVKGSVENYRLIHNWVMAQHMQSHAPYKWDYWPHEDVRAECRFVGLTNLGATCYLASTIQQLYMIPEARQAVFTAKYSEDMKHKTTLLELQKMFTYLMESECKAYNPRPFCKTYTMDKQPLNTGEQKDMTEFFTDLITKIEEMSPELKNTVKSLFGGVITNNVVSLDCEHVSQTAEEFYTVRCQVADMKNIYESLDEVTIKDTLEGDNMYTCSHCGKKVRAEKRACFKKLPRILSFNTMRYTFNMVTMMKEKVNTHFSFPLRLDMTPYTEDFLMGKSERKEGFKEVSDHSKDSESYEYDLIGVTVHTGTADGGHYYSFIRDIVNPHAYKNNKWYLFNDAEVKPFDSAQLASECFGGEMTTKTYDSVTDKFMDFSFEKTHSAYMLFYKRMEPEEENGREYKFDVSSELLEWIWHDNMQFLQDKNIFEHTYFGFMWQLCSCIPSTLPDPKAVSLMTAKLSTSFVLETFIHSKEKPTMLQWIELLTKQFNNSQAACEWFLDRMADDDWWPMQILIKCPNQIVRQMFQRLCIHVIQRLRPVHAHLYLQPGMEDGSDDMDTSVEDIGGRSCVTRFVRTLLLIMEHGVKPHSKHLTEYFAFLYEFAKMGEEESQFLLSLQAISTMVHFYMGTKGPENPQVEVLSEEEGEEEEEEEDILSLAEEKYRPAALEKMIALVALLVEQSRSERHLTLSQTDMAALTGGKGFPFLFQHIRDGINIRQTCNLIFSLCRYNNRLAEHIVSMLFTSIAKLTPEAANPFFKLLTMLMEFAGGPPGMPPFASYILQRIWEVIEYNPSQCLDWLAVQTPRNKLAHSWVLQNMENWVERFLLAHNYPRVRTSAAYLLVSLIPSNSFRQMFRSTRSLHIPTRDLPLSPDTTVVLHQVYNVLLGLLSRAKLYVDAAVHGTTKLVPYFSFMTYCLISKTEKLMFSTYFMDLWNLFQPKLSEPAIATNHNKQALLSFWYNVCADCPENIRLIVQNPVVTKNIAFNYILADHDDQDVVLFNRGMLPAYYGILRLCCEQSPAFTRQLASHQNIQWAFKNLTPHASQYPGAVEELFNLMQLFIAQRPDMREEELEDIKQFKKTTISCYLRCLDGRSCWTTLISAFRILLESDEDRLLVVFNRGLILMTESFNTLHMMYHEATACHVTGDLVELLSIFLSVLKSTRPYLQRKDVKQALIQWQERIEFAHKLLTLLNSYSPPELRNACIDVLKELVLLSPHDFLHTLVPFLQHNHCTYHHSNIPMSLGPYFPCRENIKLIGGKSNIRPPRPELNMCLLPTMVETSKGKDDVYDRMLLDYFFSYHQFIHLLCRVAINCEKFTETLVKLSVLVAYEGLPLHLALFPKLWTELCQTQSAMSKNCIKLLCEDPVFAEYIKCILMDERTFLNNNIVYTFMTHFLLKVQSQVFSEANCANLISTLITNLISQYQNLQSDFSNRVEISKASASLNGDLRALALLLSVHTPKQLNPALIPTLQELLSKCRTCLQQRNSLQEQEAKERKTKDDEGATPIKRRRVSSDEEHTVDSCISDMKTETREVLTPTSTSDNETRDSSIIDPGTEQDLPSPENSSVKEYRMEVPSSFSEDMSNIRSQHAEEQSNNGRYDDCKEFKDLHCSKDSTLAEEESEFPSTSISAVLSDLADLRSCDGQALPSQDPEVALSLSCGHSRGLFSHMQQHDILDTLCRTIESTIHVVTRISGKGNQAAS
How it was run: (§1)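 The table lists average log2 ratios of fragment over vehicle, from an unpaired t-test on global-median-normalised Spectronaut label-free quantities. Proteins with ≥2 unique peptides were used. Samples were HEK293T lysate (495 µg) treated in triplicate with fragment at 200 µM or vehicle for 3 h, then with Biotin-Ahx-Ub-VS (0.5 µM final) for 1 h, with labelled DUBs NeutrAvidin-enriched and run by diaPASEF LC-MS/MS.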

[2] = target: T1, USP36 (UniProt Q9P275)
T1 sequence (whole entry): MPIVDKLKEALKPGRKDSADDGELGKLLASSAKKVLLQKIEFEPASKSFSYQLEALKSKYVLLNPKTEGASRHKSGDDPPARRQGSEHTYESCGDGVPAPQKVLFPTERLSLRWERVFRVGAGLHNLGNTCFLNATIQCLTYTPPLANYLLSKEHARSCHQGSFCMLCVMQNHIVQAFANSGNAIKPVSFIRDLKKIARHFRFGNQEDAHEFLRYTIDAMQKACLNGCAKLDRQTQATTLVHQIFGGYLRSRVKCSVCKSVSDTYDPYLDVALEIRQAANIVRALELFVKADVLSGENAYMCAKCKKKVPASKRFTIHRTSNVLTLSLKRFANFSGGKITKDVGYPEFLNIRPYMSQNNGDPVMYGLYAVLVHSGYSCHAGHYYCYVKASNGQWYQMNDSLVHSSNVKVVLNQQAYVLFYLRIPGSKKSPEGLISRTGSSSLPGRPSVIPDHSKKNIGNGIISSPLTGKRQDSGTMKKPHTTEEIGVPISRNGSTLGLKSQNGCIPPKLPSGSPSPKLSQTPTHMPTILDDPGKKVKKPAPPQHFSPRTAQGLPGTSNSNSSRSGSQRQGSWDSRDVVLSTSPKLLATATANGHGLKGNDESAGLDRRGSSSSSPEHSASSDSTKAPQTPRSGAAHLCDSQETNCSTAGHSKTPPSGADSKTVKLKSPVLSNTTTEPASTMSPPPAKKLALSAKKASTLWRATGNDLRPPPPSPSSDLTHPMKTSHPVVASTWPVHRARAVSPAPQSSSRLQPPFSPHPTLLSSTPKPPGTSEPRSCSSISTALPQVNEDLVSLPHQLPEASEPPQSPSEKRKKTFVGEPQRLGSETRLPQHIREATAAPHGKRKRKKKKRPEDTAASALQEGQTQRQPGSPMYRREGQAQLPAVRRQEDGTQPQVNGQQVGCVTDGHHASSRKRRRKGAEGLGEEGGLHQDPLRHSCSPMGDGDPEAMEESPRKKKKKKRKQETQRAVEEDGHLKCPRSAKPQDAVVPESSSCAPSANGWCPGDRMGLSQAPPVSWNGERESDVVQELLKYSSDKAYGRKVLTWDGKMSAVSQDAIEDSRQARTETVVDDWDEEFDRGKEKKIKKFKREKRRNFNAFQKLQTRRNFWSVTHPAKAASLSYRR
How it was run: as §1

[3] = target: T2, USP38 (UniProt Q8NB14)
T2 sequence (whole entry): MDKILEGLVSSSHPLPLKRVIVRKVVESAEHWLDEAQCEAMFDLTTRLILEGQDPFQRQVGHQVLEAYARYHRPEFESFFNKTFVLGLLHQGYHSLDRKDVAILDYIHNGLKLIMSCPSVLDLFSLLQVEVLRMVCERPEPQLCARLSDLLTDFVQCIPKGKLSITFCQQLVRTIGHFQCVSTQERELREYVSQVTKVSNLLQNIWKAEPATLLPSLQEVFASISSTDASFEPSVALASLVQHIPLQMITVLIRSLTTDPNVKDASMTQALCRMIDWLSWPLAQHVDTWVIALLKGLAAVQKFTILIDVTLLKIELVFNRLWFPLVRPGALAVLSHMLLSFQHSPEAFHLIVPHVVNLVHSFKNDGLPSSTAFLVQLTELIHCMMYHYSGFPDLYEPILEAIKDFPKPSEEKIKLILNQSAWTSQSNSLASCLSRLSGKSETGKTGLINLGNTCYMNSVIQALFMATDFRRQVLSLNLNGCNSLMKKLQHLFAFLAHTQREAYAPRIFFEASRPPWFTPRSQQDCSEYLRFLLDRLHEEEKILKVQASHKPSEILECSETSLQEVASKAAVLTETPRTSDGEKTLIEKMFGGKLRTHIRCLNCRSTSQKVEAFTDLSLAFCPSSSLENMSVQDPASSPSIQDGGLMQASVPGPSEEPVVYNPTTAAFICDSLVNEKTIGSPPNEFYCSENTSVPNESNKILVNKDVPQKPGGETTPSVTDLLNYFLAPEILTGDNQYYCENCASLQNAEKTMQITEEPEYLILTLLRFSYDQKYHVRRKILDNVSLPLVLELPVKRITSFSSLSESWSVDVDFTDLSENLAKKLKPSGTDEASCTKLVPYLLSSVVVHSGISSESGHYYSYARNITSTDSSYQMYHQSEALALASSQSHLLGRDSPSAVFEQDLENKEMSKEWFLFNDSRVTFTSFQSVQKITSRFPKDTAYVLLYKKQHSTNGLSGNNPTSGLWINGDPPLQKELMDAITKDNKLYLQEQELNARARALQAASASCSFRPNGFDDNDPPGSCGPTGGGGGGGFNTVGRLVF
How it was run: as §1

[4] = target: T3, USP39 (UniProt Q53GS9)
T3 sequence (whole entry): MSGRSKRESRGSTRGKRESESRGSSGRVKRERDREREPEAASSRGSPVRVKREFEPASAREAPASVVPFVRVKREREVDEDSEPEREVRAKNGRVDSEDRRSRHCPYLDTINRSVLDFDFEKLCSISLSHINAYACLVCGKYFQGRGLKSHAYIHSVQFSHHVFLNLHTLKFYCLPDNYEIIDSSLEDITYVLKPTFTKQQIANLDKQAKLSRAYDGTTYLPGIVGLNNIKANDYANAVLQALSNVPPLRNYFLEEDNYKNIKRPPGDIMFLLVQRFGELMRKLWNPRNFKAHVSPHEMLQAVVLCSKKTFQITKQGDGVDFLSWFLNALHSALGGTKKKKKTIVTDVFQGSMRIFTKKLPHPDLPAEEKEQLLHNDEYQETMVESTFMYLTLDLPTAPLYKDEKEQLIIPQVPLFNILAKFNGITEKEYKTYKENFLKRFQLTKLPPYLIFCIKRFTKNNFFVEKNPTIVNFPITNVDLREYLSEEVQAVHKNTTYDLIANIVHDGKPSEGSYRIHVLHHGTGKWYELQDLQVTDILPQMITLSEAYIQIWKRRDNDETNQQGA
How it was run: as §1

[5] = target: T4, USP4 (UniProt Q13107)
T4 sequence (whole entry): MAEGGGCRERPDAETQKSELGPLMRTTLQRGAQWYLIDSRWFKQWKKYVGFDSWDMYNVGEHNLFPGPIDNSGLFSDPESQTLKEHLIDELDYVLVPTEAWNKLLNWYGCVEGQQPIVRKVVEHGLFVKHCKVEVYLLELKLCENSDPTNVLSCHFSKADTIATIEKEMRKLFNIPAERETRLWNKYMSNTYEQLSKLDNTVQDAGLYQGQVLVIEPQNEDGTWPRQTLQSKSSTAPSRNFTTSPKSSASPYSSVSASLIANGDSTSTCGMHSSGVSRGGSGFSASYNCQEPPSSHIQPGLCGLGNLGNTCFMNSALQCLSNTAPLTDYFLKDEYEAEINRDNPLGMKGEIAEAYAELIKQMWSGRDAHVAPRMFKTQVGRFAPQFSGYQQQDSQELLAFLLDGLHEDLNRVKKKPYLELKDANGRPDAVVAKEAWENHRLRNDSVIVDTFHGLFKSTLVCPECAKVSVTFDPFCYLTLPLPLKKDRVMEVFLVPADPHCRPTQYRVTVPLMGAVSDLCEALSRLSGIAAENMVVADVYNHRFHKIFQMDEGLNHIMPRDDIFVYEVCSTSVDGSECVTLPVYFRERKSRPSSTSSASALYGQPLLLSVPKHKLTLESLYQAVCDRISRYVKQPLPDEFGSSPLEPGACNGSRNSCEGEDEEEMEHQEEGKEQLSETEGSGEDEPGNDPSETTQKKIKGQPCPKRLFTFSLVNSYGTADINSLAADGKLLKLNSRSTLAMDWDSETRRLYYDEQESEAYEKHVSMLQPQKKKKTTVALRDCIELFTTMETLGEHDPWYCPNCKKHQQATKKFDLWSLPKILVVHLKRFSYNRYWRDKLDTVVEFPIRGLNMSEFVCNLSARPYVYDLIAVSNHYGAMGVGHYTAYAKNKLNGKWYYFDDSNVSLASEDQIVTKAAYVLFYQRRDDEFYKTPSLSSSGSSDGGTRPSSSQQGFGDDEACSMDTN
How it was run: as §1

Measured: log2 ratio of Biotin-Ahx-Ub-VS probe labelling

O=C(CCl)Nc1ccc(F)cc1F
inactive: [1] -0.242 | [2] -0.306 | [3] 0.102 | [4] 0.37 | [5] -0.0254
